Screens deposited in PubChem by National Center for Advancing Translational Sciences (NCATS).
An excerpt weighted towards active compounds, which were near 3.3% of everything screened.
RE007 growth inh – less growth of the S. pombe RE007 Vpr strain. hit rate 0.21% among 360,000. Potency, µM (top dose mostly 92.2 µM), without a hit: at the top dose activity change, negative = less growth, usual class: inhibitors. S. pombe RE007 Vpr strain, BacTiter-Glo ATP luminescence, 24 h; active = well fitted falling curve with a large enough effect; inconclusive = small, poorly fitted or top-dose-only effect; inactive = no such curve, though single readings can be large or run the other way; also: % is scaled to controls: 0 for no effect and ±100 for the full control effect; nearly all actives have a fitted effect of over 50% in size
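Fission yeast RE007 carrying one integrated HIV-1 vpr copy, seeded at OD 0.01 in PMG+AL medium with 23 nL pinned compound. Grown 24 h at 30 degrees; viability read by BacTiter-Glo luminescence after 5 min.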
Tb PYK inh – T. brucei pyruvate kinase inhibition; Q57TT1; TbPYK enzyme, Kinase-Glo Plus ATP luminescence, 45 min; Potency, µM (series often up to 76.8 µM), inactives show at the top dose activity, negative = inhibition, usual class: inhibitors; hit rate 0.12% among 410,000; AID 624173; also: % is scaled to controls: 0 for no effect and ±100 for the full control effect; nearly all actives have a fitted effect of over 50% in size
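Enzyme and substrate buffer are dispensed first and compound is pin-transferred. ADP at 130 uM final then starts the reaction, which runs 45 min at room temperature. Detection reagent is added for 10 min before luminescence is imaged.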
SARS PLP yeast – SARS-CoV PLP inhibition in yeast | S. cerevisiae expressing SARS-CoV PLpro, growth rescue | Potency, µM (doses to about 32.9 µM), for inactives: top-dose activity, positive = growth rescue, usual class: activators | hit rate 0.19% among 330,000; calls by dose curve; also: 0% is about no effect; nearly all actives have a fitted effect of over 55% in size
AmpC inh no detg – AmpC beta-lactamase inhibition without detergent | P00811 | AmpC nitrocefin hydrolysis, absorbance 480 nm, 0.0001% Triton | Potency, µM (highest dose often 57.1 µM), for the others: top-dose activity change, negative = inhibition, most hits filed as inhibitors | hit rate 0.52% among 330,000;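 also: plate controls were no compound for no effect and no enzyme for full effect; nearly all actives have a fitted effect of over 20% in size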
Target sequence (P00811 whole entry, looked up): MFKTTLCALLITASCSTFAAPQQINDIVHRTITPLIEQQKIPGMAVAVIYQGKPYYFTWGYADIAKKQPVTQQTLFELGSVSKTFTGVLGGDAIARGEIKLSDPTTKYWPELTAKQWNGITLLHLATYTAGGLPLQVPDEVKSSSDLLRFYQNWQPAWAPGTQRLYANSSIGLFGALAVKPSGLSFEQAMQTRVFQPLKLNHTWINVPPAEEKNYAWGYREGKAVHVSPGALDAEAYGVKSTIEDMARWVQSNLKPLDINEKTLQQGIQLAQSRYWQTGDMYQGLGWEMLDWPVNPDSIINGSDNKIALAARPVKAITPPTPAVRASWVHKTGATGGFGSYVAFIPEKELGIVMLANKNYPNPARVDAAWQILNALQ
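AmpC (5.3 nM in the dispensed reagent) in 20 mM phosphate pH 7.0 with 0.01% (detergent screen) or 0.0001% Triton X-100 was preincubated with compounds for 15 min at room temperature. Nitrocefin was then added from an 800 uM solution, and hydrolysis was followed at 480 nm.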
AmpC detergent – AmpC beta-lactamase inhibition with detergent present; P00811; AmpC hydrolysis of nitrocefin, absorbance 480 nm, 0.01% Triton; Potency, µM (top dose mostly 114 µM), for inactives: top-dose activity change, negative = inhibition, hits mostly inhibitors; hit rate 0.041% among 370,000; AID 485294;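 also: 0% = no-compound wells and -100% = no-enzyme wells; nearly all actives have a fitted effect of over 25% in size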
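20 mM phosphate pH 7.0 + 0.01% (detergent screen) or 0.0001% Triton X-100; 5.3 nM AmpC reagent; cpd preinc 15 min RT; nitrocefin (800 uM stock) to start; A480 q20 s × 4 min; Activity was normalised to no-enzyme and no-compound control wells.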
Sm TGR inh – S. mansoni TGR enzyme inhibition | Q962Y6 | purified TGR, DTNB reduction, TNB absorbance 405 nm | AID 485364 | Potency, µM (doses to about 114 µM), for the others: at the top dose activity change, negative = inhibition, most hits filed as inhibitors | hit rate 3% among 360,000; also: % is scaled to controls: 0 for no effect and ±100 for the full control effect; nearly all actives have a fitted effect of over 60% in size
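First, TGR (20 nM dispensed) and NADPH were mixed with compound. Second, a 15 min room-temperature incubation followed. Third, further NADPH and then DTNB were added to start the reaction. Finally, TNB absorbance was monitored kinetically.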
The depositor's hits bear a star; ? = inconclusive; . = no result shown; [ ] = another dose, or the depositor's remark. Unless noted, calls follow the shape of the dose curve; as a rule, active = well fitted curve in the direction sought with a large enough effect; inconclusive = small, poorly fitted or top-dose-only effect, or another doubt; inactive = no such curve, though single readings can be large; an effect the other way counts as inactive or inconclusive. Potency is read from the fitted curve at half-maximal effect.

SMILES	RE007 growth inh	Tb PYK inh	SARS PLP yeast	AmpC inh no detg	AmpC detergent	Sm TGR inh
CN(C)C(=O)N1CCN(C(=O)c2ccco2)CC1	-9%	-6%	-2%	28µM*	-13%	-5%
CCCCSc1nc(O)c(C2OC(=O)c3c2ccc(OC)c3OC)c(=O)n1-c1ccccc1 (stereo not drawn)	-2%	-14%	16%	-33%	-12%	8.9µM*
O=C(CSCc1ccco1)c1ccc(Cl)s1	.	.	2%	?	?	28µM*
Cc1ccc(-c2nn(-c3ccc(F)cc3)cc2C(=O)NCC2CCCO2)cc1 (stereo not drawn)	-23%	4%	-1%	76%	-7%	50µM*
Cc1oc2ncn(CC(C)C)c(=O)c2c1C(=O)NCCCN1CCCCC1C (stereo not drawn)	.	2%	.	.	14%	8%
Cc1ccc(C(=O)OC2=C(C(=O)c3ccccc3)N(C)S(=O)(=O)c3ccccc32)cc1	.	-3%	.	.	10%	4%
O=C(Cc1cccs1)NCc1ccco1	-15%	-1%	19%	-22%	-1%	-30%
Cc1ccc(/C=N/NS(=O)(=O)c2ccccc2)o1	2%	-6%	-7%	-7%	?	-13%
CN(CC(=O)Nc1ccc(F)cc1)C(=O)COc1ccccc1Cc1ccccc1	6%	4%	-17%	35µM*	-8%	-12%
Cc1ccccc1CNC(=O)CCCn1c(=O)c2cccn2c2cccnc21	.	1%	.	.	-5%	-2%
COc1ccc(S(=O)(=O)NNC(=S)NCCc2ccccc2)c(OC)c1	-9%	-3%	26%	-21%	7%	5.6µM*
COc1ccc(CNC(=O)c2cc3c(=O)n(Cc4cccs4)ccc3nc2C)cc1	.	3%	.	.	-6%	-10%
COC(=O)COc1ccc(S(=O)(=O)NCCC2=CCCCC2)cc1C	-4%	2%	-16%	-1%	1%	-7%
O=C1CC(N2CCCN(C3CC(=O)N(c4ccc(F)cc4)C3=O)CC2)C(=O)N1c1ccc(F)cc1 (stereo not drawn)	4.5µM*	-9%	-12%	2%	-8%	20µM*
N#Cc1c[nH]n2c(NC3CCCCC3)c(-c3cccc(Cl)c3)nc12	.	-8%	.	.	7%	-14%
Cc1ccc(NC(=O)COC(=O)Cc2c[nH]c3ccccc23)cc1F	-13%	4%	0%	-14%	-8%	50µM*
O=C(Nc1cc(Sc2nc3ccccc3s2)cc([N+](=O)[O-])c1)c1ccccc1	38%	-8%	13%	13µM*	-14%	2%
CC(=O)Nc1ccc(-n2c(CCC(=O)O)ccc2-c2ccc(Br)cc2)cc1	.	-6%	.	.	7%	35µM*
C#CCNC(=O)C1=C[C@@H](C2CCCCC2)[C@H](CCCO)[C@@H](OCC)O1	8%	0%	1%	98%	12%	40µM*
COc1ccc(OC)c(C2C(C(=O)c3ccc(C)o3)=C(O)C(=O)N2CCN2CCOCC2)c1 (stereo not drawn)	10%	1%	-1%	13%	-1%	?
Cc1cc(C(=O)N/N=C/c2cc(Br)c(Br)o2)n[nH]1	-10%	-6%	1%	-19%	-3%	10µM*
O=c1[nH]c2ccc(NC(=S)Nc3ccc(Cl)cc3Cl)cc2[nH]1	4%	-2%	-1%	-21%	-4%	11µM*
O=C(NCc1ccccc1)c1cccn1-c1nnc(N2CCCC2)s1	.	6%[15.4 µM]	.	.	3%	9%
COc1cccc(C2=CC(c3cccc(OC)c3OC(F)F)n3nnnc3N2)c1 (stereo not drawn)	9%	-2%	5%	-16%	?	-6%
O=C(/C=C/NNC(=O)c1ccccc1)c1ccccc1	-7%	-4%	-8%	-37%	-13%	0%
SMILES	RE007 growth inh	Tb PYK inh	SARS PLP yeast	AmpC inh no detg	AmpC detergent	Sm TGR inh
O=C(Cn1cc(S(=O)(=O)Cc2cccc(Cl)c2)c2ccccc21)Nc1ccccc1Cl	.	6%[15.4 µM]	.	.	0%	-10%
COc1ccc(C(=O)NCC2CCCO2)cc1 (stereo not drawn)	1%	5%	13%	3%	1%	0%
N#C/C(=C/c1ccc(-c2ccc(S(N)(=O)=O)cc2)o1)C(=O)Nc1ccccc1	3%	5%	9%	16µM*	-10%	-5%
O=C(COC(=O)Cc1c[nH]c2ccccc12)Nc1ccc(Cl)cc1	1%	-14%	.	.	.	.
C=CCn1c(CCC(=O)O)ccc1-c1ccc(OC)cc1	-2%	-7%	-2%	-25%	-3%	45µM*
Oc1cc(-n2cccn2)c(O)cc1-n1cccn1	.	-27%	-6%	-25%	-7%	3.5µM*
COc1ccc(NC(=O)C2CCCN(c3ncnc4onc(-c5ccc(F)cc5)c34)C2)cc1 (stereo not drawn)	-2%	-12%	2%	3%	1%	2%
Cc1ccc(Cl)cc1NC(=O)N1CCC(CN2CCCCCC2)CC1	.	3%	.	.	18%	?
Cc1ccc(NC(=S)NC(=O)C2CC2)cc1Cl	-21%	1%	?	-27%	-11%	?
CC(C)c1ccc(NC(=O)CSc2nc(=O)n(Cc3cccnc3)c3c2CCC3)cc1	.	-1%	.	.	-3%	-18%
CCN(C(=O)Cn1c(C(=O)OC)cc2oc3ccccc3c21)c1cccc(C)c1	.	-2%	.	.	14%	2%
CC1=C(C#N)C(=O)N(C2CCS(=O)(=O)C2)C(=O)/C1=C\c1ccc(C)o1 (stereo not drawn)	.	.	0%	13%	-12%	16µM*
CC1(C)CC2CC(C)(CN2S(=O)(=O)c2cccc(C(=O)OCC(N)=O)c2)C1 (stereo not drawn)	2%	-2%	-3%	?	?	40µM*
Cc1cccc(OCC(=O)N/N=C/C=C/c2ccco2)c1	.	-3%	-26%	-42%	-14%	40µM*
O=C1CC(N2CCC(O)(c3ccc(Br)cc3)CC2)C(=O)N1c1ccc(Cl)cc1 (stereo not drawn)	10µM*	-1%	-71%	24%	?	-26%
CCN(c1ccccc1)S(=O)(=O)c1ccc(Cl)c(NC(=O)COC(=O)c2cc(O)c3ccccc3c2O)c1	.	.	-5%	4µM*	-3%	3.5µM*
Cc1[nH]c2ccccc2c1C(c1ccccn1)N1CCCC1 (stereo not drawn)	-9%	2%	-4%	-28%	6%	?
O=C1C2C3C=CC(CC3)C2C(=O)N1/N=C/c1c(O)ccc2ccccc12 (stereo not drawn)	-10%	3%	7%	138%	-9%	1%
